Experimental data: ChEMBL document CHEMBL1961873, “Compounds: GSK PKIS; Assays: Nanosyn kinase panel” (2012)

Tests used:
[1] = target: 5'-AMP-activated protein kinase catalytic subunit alpha-2 (Homo sapiens) (UniProt P54646); conditions: at 1 µM
[2] = target: T1, NUAK family SNF1-like kinase 1 (Homo sapiens) (UniProt O60285); conditions: at 0.1 µM
T1 sequence (whole entry): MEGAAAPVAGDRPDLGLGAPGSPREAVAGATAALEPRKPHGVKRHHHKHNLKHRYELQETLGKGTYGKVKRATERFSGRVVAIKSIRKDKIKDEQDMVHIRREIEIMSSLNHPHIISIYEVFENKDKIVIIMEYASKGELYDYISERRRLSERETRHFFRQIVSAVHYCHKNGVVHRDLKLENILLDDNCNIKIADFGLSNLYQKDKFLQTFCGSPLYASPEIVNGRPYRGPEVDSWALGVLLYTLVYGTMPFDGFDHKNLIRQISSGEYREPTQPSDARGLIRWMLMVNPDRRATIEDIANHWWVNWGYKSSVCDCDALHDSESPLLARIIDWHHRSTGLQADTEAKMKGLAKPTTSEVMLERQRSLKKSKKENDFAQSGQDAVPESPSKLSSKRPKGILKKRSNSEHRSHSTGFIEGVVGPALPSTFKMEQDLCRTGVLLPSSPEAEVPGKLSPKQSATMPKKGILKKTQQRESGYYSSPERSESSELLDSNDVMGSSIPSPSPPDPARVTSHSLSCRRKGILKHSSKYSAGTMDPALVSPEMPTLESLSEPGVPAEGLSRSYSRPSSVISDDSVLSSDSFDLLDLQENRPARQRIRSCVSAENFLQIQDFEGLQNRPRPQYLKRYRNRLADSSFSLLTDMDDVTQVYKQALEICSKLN

[3] = target: T1, NUAK family SNF1-like kinase 1 (Homo sapiens); conditions: at 1 µM
[4] = target: T2, Serine/threonine-protein kinase BRSK1 (Homo sapiens) (UniProt Q8TDC3); conditions: at 0.1 µM
T2 sequence (whole entry): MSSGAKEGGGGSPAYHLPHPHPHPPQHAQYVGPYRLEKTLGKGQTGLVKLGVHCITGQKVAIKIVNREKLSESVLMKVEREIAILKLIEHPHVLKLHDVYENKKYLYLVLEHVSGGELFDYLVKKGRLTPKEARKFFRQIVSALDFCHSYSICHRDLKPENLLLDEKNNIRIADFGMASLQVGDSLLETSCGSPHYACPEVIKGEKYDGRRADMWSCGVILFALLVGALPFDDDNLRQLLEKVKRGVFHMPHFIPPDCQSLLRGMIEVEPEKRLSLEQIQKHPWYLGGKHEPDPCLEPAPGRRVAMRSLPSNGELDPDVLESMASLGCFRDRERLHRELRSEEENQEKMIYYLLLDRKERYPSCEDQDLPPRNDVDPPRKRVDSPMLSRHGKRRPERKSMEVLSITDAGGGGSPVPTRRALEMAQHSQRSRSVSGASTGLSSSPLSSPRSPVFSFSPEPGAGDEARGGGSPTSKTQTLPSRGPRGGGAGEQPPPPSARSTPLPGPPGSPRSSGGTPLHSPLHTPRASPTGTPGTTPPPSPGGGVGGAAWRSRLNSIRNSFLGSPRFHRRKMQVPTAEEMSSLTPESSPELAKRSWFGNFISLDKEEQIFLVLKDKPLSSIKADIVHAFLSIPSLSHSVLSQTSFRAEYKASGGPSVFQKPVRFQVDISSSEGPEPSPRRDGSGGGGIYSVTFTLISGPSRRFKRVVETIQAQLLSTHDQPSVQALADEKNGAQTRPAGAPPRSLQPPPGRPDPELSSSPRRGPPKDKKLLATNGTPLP

[5] = target: T2, Serine/threonine-protein kinase BRSK1 (Homo sapiens); conditions: at 1 µM
[6] = target: T3, Serine/threonine-protein kinase BRSK2 (Homo sapiens) (UniProt Q8IWQ3); conditions: at 0.1 µM
T3 sequence (whole entry): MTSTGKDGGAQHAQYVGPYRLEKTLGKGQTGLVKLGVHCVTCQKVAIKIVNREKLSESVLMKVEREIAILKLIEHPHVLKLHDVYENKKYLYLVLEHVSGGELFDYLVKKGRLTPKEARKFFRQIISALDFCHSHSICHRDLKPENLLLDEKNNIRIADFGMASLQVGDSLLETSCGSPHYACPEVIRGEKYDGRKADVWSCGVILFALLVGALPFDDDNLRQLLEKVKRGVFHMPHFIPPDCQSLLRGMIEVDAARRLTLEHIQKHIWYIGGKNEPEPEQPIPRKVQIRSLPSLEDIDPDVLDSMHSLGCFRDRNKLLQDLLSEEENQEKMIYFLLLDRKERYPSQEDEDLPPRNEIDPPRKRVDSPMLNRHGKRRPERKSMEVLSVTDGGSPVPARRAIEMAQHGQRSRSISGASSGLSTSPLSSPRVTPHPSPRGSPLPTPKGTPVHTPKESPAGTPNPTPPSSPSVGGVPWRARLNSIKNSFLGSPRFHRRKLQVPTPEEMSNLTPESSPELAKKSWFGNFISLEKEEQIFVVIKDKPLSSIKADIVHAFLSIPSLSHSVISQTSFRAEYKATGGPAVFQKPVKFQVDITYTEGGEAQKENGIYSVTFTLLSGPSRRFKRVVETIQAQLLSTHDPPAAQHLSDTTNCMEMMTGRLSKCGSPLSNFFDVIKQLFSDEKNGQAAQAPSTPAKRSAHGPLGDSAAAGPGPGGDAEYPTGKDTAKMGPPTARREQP

[7] = target: T3, Serine/threonine-protein kinase BRSK2 (Homo sapiens); conditions: at 1 µM
[8] = target: Calcium/calmodulin-dependent protein kinase type 1D (Homo sapiens) (UniProt Q8IU85); conditions: at 0.1 µM
Sequence of Calcium/calmodulin-dependent protein kinase type 1D (Homo sapiens) (Q8IU85 whole entry, looked up): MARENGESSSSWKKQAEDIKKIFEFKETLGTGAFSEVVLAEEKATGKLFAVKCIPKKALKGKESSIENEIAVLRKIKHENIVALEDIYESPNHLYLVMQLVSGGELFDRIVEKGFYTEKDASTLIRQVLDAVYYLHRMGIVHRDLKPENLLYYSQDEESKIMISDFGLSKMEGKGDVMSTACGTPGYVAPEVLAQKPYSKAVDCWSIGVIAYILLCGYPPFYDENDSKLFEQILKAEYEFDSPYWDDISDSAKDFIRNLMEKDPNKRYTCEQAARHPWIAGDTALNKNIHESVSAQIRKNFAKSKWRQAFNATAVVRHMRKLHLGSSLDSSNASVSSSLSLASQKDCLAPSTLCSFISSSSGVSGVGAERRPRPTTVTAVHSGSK

[9] = target: Calcium/calmodulin-dependent protein kinase type 1D (Homo sapiens) (UniProt Q8IU85); conditions: at 1 µM
[10] = target: Calcium/calmodulin-dependent protein kinase type II subunit alpha (Homo sapiens) (UniProt Q9UQM7); conditions: at 0.1 µM
Sequence of Calcium/calmodulin-dependent protein kinase type II subunit alpha (Homo sapiens) (Q9UQM7 whole entry): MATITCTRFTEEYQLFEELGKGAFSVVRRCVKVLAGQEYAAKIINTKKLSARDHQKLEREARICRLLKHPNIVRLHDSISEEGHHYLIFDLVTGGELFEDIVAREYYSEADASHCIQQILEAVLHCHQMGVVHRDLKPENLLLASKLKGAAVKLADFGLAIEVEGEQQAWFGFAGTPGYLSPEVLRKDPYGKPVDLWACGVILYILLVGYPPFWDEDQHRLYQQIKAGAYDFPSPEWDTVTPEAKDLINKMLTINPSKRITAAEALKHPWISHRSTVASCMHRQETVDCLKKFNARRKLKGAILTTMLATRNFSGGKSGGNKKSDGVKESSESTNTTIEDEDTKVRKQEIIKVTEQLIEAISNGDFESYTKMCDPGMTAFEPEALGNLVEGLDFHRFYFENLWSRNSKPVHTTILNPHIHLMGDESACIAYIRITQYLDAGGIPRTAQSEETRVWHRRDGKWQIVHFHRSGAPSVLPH

[11] = target: Calcium/calmodulin-dependent protein kinase type II subunit alpha (Homo sapiens) (UniProt Q9UQM7); conditions: at 1 µM
[12] = target: Calcium/calmodulin-dependent protein kinase type II subunit delta (Homo sapiens) (UniProt Q13557); conditions: at 0.1 µM
Sequence of Calcium/calmodulin-dependent protein kinase type II subunit delta (Homo sapiens) (Q13557 whole entry): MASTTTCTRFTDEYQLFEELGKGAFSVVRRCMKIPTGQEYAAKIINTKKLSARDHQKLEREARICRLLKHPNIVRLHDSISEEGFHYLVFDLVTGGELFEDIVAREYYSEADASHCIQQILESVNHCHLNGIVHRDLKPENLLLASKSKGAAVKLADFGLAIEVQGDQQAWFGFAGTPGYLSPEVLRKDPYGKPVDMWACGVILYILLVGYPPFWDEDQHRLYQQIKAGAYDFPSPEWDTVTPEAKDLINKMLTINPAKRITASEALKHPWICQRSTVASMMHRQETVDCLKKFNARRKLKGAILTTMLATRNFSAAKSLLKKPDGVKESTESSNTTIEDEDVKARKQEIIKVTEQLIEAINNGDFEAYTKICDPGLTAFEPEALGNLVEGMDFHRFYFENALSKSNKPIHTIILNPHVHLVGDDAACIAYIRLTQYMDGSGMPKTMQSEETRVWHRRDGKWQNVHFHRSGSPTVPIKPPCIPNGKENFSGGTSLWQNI

[13] = target: Calcium/calmodulin-dependent protein kinase type II subunit delta (Homo sapiens) (UniProt Q13557); conditions: at 1 µM
[14] = target: T4, Calcium/calmodulin-dependent protein kinase type IV (Homo sapiens) (UniProt Q16566); conditions: at 0.1 µM
T4 sequence (whole entry): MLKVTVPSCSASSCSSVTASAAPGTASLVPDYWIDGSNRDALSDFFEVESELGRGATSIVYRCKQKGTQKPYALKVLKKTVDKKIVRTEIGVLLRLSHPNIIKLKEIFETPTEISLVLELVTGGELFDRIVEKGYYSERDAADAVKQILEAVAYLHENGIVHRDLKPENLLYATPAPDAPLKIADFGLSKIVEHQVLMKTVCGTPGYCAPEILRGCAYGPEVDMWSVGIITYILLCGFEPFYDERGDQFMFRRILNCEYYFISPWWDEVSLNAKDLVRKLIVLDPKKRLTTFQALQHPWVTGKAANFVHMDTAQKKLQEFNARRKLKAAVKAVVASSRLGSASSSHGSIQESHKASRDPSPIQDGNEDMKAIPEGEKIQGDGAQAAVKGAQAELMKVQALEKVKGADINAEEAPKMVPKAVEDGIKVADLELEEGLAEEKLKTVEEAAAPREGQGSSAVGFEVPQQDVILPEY

[15] = target: T4, Calcium/calmodulin-dependent protein kinase type IV (Homo sapiens); conditions: at 1 µM
[16] = target: T5, Serine/threonine-protein kinase Chk1 (Homo sapiens) (UniProt O14757); conditions: at 0.1 µM
T5 sequence (whole entry): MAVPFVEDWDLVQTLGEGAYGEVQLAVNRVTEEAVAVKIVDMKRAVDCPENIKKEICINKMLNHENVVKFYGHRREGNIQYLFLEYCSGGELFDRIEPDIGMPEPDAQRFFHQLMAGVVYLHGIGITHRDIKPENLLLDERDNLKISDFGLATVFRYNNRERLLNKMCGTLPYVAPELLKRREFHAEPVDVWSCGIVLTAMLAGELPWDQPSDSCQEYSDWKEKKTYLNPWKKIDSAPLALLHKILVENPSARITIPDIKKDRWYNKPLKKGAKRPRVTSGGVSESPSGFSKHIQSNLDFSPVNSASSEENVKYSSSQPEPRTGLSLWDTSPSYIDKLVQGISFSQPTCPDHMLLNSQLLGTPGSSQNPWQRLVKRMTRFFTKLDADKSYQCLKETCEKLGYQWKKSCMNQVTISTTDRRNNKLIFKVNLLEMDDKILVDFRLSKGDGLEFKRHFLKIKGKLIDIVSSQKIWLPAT

[17] = target: T5, Serine/threonine-protein kinase Chk1 (Homo sapiens); conditions: at 1 µM
[18] = target: Serine/threonine-protein kinase Chk2 (Homo sapiens) (UniProt O96017); conditions: at 0.1 µM
Sequence of Serine/threonine-protein kinase Chk2 (Homo sapiens) (O96017 whole entry): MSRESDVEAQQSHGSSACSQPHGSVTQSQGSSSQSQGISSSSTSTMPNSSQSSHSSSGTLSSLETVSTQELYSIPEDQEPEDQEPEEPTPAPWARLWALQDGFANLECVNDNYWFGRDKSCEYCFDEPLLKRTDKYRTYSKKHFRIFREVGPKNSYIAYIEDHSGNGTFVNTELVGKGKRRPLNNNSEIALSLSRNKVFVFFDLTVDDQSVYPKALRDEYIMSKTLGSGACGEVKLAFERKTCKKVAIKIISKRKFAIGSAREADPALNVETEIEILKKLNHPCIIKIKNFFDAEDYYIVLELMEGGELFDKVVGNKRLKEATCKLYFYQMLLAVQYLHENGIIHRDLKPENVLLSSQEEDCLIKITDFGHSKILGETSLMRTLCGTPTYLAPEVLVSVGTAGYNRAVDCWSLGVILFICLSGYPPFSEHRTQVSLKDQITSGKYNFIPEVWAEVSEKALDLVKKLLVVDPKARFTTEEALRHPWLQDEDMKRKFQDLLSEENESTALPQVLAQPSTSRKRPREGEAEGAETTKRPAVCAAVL

[19] = target: Serine/threonine-protein kinase Chk2 (Homo sapiens) (UniProt O96017); conditions: at 1 µM
[20] = target: Death-associated protein kinase 1 (Homo sapiens) (UniProt P53355); conditions: at 0.1 µM;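 also: reported figure is the mean inhibition of DAPK1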
Sequence of Death-associated protein kinase 1 (Homo sapiens) (P53355 whole entry, looked up): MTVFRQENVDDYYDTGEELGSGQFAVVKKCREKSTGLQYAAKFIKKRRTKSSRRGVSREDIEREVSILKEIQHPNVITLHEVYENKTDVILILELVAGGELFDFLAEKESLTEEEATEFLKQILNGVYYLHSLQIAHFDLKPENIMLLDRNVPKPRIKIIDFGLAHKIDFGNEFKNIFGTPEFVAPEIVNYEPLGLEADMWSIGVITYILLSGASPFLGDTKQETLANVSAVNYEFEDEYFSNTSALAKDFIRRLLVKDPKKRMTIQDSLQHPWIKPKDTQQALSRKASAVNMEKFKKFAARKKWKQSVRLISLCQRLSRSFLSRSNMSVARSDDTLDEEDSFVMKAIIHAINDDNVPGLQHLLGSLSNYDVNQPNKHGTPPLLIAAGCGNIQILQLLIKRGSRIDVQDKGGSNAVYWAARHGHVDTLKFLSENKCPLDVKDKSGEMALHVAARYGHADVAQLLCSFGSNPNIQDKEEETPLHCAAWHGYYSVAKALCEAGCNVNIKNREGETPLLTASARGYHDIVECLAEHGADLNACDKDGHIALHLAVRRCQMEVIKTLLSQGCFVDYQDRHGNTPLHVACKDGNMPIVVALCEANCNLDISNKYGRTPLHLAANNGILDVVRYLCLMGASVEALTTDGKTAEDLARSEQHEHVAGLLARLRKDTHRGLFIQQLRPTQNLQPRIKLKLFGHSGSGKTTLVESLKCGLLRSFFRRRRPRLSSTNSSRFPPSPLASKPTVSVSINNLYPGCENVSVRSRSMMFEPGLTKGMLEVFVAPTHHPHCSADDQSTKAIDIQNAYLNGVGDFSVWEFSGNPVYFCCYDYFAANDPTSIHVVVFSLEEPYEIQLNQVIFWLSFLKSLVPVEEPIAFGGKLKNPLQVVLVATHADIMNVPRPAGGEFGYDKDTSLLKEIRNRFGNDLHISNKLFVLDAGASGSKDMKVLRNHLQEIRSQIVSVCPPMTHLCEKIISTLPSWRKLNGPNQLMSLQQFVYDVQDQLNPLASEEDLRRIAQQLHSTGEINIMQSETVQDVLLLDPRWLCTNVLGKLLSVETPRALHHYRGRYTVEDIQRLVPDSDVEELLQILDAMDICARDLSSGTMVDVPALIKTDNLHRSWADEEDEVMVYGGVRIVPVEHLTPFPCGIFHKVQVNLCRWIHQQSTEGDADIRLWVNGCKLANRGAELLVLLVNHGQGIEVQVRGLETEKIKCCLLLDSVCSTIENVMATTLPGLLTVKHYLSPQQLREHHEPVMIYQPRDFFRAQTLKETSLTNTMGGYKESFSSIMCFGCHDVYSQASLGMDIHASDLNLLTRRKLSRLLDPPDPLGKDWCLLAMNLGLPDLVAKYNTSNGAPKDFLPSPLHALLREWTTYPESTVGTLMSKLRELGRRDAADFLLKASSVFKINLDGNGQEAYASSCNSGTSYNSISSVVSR

Sequence of 5'-AMP-activated protein kinase catalytic subunit alpha-2 (Homo sapiens) (P54646 whole entry, looked up): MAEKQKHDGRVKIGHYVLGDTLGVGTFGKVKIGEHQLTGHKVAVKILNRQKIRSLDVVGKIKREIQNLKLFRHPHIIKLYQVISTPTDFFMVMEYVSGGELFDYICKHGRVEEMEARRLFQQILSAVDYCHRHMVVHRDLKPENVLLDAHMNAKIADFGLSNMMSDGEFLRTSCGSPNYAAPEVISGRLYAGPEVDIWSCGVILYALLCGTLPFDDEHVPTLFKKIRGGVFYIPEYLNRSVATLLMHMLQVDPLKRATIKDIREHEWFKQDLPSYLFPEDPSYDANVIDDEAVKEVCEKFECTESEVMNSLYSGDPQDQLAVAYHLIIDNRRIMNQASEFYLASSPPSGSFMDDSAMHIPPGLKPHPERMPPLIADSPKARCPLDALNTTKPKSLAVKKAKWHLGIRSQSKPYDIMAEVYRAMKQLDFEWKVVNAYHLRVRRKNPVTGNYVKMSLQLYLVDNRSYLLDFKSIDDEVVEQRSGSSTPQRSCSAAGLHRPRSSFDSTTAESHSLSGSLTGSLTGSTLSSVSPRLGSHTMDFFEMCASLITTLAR

Row | Structure (SMILES) | inhibition [1] [%] | inhibition [2] [%] | inhibition [3] [%] | inhibition [4] [%] | inhibition [5] [%] | inhibition [6] [%] | inhibition [7] [%] | inhibition [8] [%] | inhibition [9] [%] | inhibition [10] [%] | inhibition [11] [%] | inhibition [12] [%] | inhibition [13] [%] | inhibition [14] [%] | inhibition [15] [%] | inhibition [16] [%] | inhibition [17] [%] | inhibition [18] [%] | inhibition [19] [%] | inhibition [20] [%]
1 | CC1=C(C(=O)Nc2ccc3[nH]nc(C)c3c2)C(c2ccc(C(F)(F)F)cc2)CC(=O)N1 (stereo not given) | 7.41 | 6.8 | 31.1 | 4.32 | 21.3 | 6.42 | 32.6 | 0.54 | 2.58 | 1.45 | 2.9 | 1.76 | 4.44 | 0.07 | 0.57 | 2.48 | 2.75 | 1.95 | 6.02 | 3.37
2 | COc1ccc(-c2nn3ncccc3c2-c2ccnc(Nc3ccc(F)c(F)c3)n2)cc1 | 6.49 | 3.92 | 5.51 | 3.95 | 7.79 | 5.66 | 7.14 | -0.12 | 1.91 | 3.21 | 4.43 | 3.14 | 7.4 | -3.18 | -4.79 | 3.76 | 8.64 | 6.74 | 7.89 | 4.63
3 | CCOc1ccc2c(-c3ccnc(Nc4cc(OC)cc(C(F)(F)F)c4)n3)cnn2n1 | 3.94 | 4.52 | 21.2 | 0.53 | 5.51 | 1.89 | 6.6 | 0.33 | 2.28 | -1.52 | -0.03 | 0.7 | 1.42 | 1.18 | -0.28 | 3.19 | 1.38 | -0.97 | 0.04 | 0.8
4 | O=C(Nc1n[nH]c2nnc(-c3cccnc3)cc12)C1CC1 | 0.41 | 1.34 | 0.53 | -0.56 | -3.34 | 0.35 | 1.6 | 0.85 | 0.89 | -1.44 | 1.88 | -1.25 | 1.45 | 1.28 | 0.43 | 0.7 | -2.5 | -1.27 | -0.14 | -1.32
5 | NS(=O)(=O)c1ccc(N/N=C2\C(=O)Nc3ccc(C(=O)NCc4ccncc4)cc32)cc1 | 34.9 | 18.9 | 59.5 | 6.67 | 39.7 | 17.2 | 55.8 | -0.48 | -0.33 | 2.84 | 5.1 | 3.39 | 11.8 | -2.17 | -4.16 | 2.58 | 11.1 | 4.18 | 19.2 | 4.72
6 | COc1ccc2ncn(-c3cc(O[C@H](C)c4ccccc4C(F)(F)F)c(C(N)=O)s3)c2c1 | 2.72 | 5.12 | 43.5 | 2.49 | 25.8 | 6.06 | 36.5 | 0.14 | 1.96 | -1.63 | 0.95 | -0.5 | 5.44 | 1.4 | 3.11 | 1.46 | 0.47 | -1.28 | -0.25 | -0.67
7 | FC(F)(F)CNc1nccc(-c2cnn3ncccc23)n1 | 2.02 | 2.93 | 1.68 | 1.54 | 4.3 | 3.14 | 5.75 | 0.18 | 0.52 | 0.49 | -1.03 | 2.87 | 1.95 | -0.09 | -1.75 | 0.28 | 2.9 | 1.64 | 0.78 | 3.66
8 | c1ccc(-c2n[nH]cc2-c2ccnc(-c3ccc(OCCn4ccnc4)cc3)c2)nc1 | 1.29 | -0.74 | 7.14 | 0.8 | 1.98 | 0.62 | 4.44 | -0.08 | 0.91 | -3.32 | -1.38 | -0.35 | 0.74 | 0.1 | -0.86 | -5.5 | -4.71 | -3.83 | -2.77 | -7.91
9 | Fc1ccc(Nc2nccc(-c3c(-c4ccc(C(F)(F)F)cc4)nn4ncccc34)n2)cc1F | 3.75 | 2.79 | 1.57 | 2.38 | 1.19 | 1.46 | 0.71 | -0.76 | 1.66 | 3.04 | 4.6 | 1.73 | 4.42 | -0.48 | 0.05 | 3 | 3.73 | 3.02 | 4.46 | 3.45
